# Assay results as given in the OligoGym collection.
# Molecular target: ANK1
# Test: pooled miR-30 sensor sort-seq; sequence = guide strand
# Details: shRNA
# Also: reference of the scale not given here.
row,Sequence,sensor-assay potency score (higher = more potent)
1,TTGCGAATGATCTTCTTGGTGA,0.462
2,TATTCTGAAACTCATTCCCCTG,-1.12
3,TATCTGTCGAACCACCTTGCGA,-1.29
4,TCTATCTGTCGAACCACCTTGC,0.271
5,TCGGTGACCGCGTCGATCGAGG,-1.26

# Molecular target: ANKRD22
# Test: as above
# Details: shRNA
row,Sequence,sensor-assay potency score (higher = more potent)
1,ATCTGTAGCATTAACTTCGACG,-1.27
2,TATCCAGTGAGCTCTCACCATG,-1.62
3,TTGACATTAGCATTTCTTCTTA,-0.439
4,ATTAAAGCCATCTTGAACGTTG,-0.412
5,TAAATTTTTTCTTCACAGCATA,-1.16
